From PubChem BioAssay (NCI)
About 79,000 compounds went through this panel and 15% of them were active in at least one assay; those are over-represented in the sample as a whole. Calls of active or inactive are those of the source. No stated cut-off is given here; in the data, active means growth inhibition above about 70%; inactive means the rest.

Legend:
[1] = NCI Yeast Anticancer Drug Screen. Data for the rad50 strain (AID 155);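 further: 0% = growth of vehicle-only cultures of the same strain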; details: S. cerevisiae rad50 strain growth inhibition; at 50.0 µM; hits give high values
Outline: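 A DNA repair-deficient yeast mutant serves as the test organism; compound-induced growth inhibition is calculated against vehicle-treated cells.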

[2] = NCI Yeast Anticancer Drug Screen. Data for the mec2-1 strain (AID 157); details: S. cerevisiae mec2-1 strain, at 50.0 µM, hits give high values
Outline: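 Growth inhibition is read against vehicle-treated controls after compound exposure of the mec2-1 yeast strain, which is defective in DNA damage repair or cell cycle control.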

[3] = NCI Yeast Anticancer Drug Screen. Data for the sgs1 mgt1 strain (AID 161);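 further: 0% = growth of cultures given vehicle only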; details: S. cerevisiae sgs1 mgt1 strain, at 50.0 µM, hits give high values
Outline: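 This yeast growth screen uses a strain with defined DNA-repair lesions; compound-treated growth is compared with vehicle-treated growth.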

[4] = NCI Yeast Anticancer Drug Screen. Data for the cln2 rad14 strain (AID 165);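 further: 0% = growth equal to vehicle treated cultures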; details: S. cerevisiae cln2 rad14 strain, at 50.0 µM, hits give high values
Outline: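 Growth inhibition, relative to vehicle-treated controls, is the read-out. The test organism is a yeast strain with defined genetic alterations, cln2 rad14.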

[5] = NCI Yeast Anticancer Drug Screen. Data for the bub3 strain (AID 167); details: S. cerevisiae bub3 mutant strain, at 50.0 µM, hits give high values
Outline: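 Inhibition values come from growth of compound-treated mutant yeast normalised to vehicle-treated controls.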

[6] = NCI Yeast Anticancer Drug Screen. Data for the mlh1 rad18 strain (AID 175); details: S. cerevisiae mlh1 rad18 strain growth inhibition; at 50.0 µM; hits give high values
Outline: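 Cells of a genetically altered yeast strain, deficient in DNA damage repair, were treated with compound. Their growth was then compared with that of vehicle-treated cultures to give inhibition.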

Measured: growth inhibition

CC(=O)Oc1ccccc1Cl
inactive: [1] 18.1% | [2] 31.5% | [3] 25.9% | [4] 13.3% | [5] 19.1% | [6] 16.8%

C=Cc1c2[n-]c(c1C)/C=c1\[n-]/c(c(C)c1C=C)=C\c1[n-]c(c(CCC(=O)O)c1C)/C=c1\[n-]/c(c(C)c1CCC(=O)O)=C\2.[Co]
inactive: [1] 14.8% | [2] 54.9% | [3] 53.6% | [4] -2.05% | [5] 19.2% | [6] 59.9%

CNc1n[nH]c(-c2ccccc2)n1
inactive: [1] 4.85% | [2] -17.5% | [3] 11.8% | [4] 11.9% | [5] 1.15% | [6] 1.8%

C=CC(C)C1C(C)C(Cl)CC(Cl)C1OC(=O)c1ccccc1 (configuration not stated)
inactive: [1] 14.1% | [2] -0.65% | [3] 10.7% | [4] -2.3% | [5] 17.8% | [6] -11.3%

CCCCCCCCCCCCCCCCOCC(COP(=O)(O)OCC1OC(n2cc(CC)c(=O)[nH]c2=O)CC1O)OC(=O)CCCCCCCCCCCCCCC (configuration not stated)
inactive: [1] -0.45% | [2] -5.55% | [3] 5.25% | [4] 3.15% | [5] -15.1% | [6] -65%

C(=N\N1CCN(/N=C/c2c[nH]c3ccccc23)CC1)/c1c[nH]c2ccccc12
inactive: [1] 10.3% | [2] -11.5% | [3] -12.8% | [4] -1.05% | [5] 0.7% | [6] -3.05%

CC(C)OC(=O)C(C)(OC(=O)c1ccccc1)c1ccccc1 (configuration not stated)
inactive: [1] 5.35% | [2] -14.8% | [3] 4.35% | [4] -13.1% | [5] 19.1% | [6] 14.3%

CC(=O)c1ccc(OC(=O)Nc2ccc(Cl)cc2)cc1
inactive: [1] 4.8% | [2] 10.1% | [3] 23.9% | [4] -2.3% | [5] 29.6% | [6] 12.9%

COc1cccc(NC(=O)CC(=O)N2N=C(n3ccc4ccccc43)CC2c2ccccc2)c1 (configuration not stated)
inactive: [1] -36.3% | [2] -11.4% | [3] -6% | [4] 11.1% | [5] -3.1% | [6] -16.6%

CCN(c1ccc(Br)cc1)c1ccc(Br)cc1
inactive: [1] -14.2% | [2] -20.1% | [3] -23.2% | [4] -7.75% | [5] 3.75% | [6] 7.55%

CCOC(=O)CN1CC(C2=C(O)CN(CC(=O)OCC)C2=O)=CC1=O
inactive: [1] 0.75% | [2] 9.7% | [3] -12.6% | [4] 29.1% | [5] 9.55% | [6] -27%

NC(=O)C1(C(N)=O)CC1
inactive: [1] 11.4% | [2] 4.55% | [3] -14.5% | [4] -0.05% | [5] -3.75% | [6] 5.1%

CCOc1ccccc1C(=O)O
inactive: [1] 13.2% | [2] 6% | [3] 14.2% | [4] 11.4% | [5] -12.1% | [6] 11.4%

C=COC(=O)C=C
inactive: [1] -3.1% | [2] 9.15% | [3] -3.2% | [4] -0.2% | [5] 13.9% | [6] -9.15%

Cc1cc2[nH]c(=O)c(=O)[nH]c2cc1C
inactive: [1] 0.35% | [2] 4.05% | [3] 7.15% | [4] 17.7% | [5] -0.95% | [6] 2.55%

OCc1c(CO)c(Br)c2ccccc2c1Br
inactive: [1] 11.8% | [2] 3.75% | [3] 35% | [4] -6.45% | [5] 4.9% | [6] -6.2%

Cc1ccc(S(=O)(=O)C(Cl)(SCl)Sc2ccccc2)cc1 (configuration not stated)
inactive: [1] 64% | [2] 41.2% | [4] 47.3% | [5] 46.4%
active: [3] 74.9% | [6] 77.9%

CC(=O)OCC12CC(c3ccoc3)OC3CCC4C(=O)OC(CC1C)C4(C)C32 (configuration not stated)
inactive: [1] -19.4% | [2] -29.4% | [3] -18.6% | [4] 4.3% | [5] -23.9% | [6] -22.8%

O=C(/C=C/c1ccccc1)SCc1ccccc1
inactive: [1] -2.9% | [2] 14% | [3] 11.2% | [4] -2.1% | [5] -4.75% | [6] 2.35%

CN(C)Cc1cc(N=Nc2ccccc2)ccc1O
inactive: [1] -23.4% | [2] -12.2% | [3] -12.4% | [4] 9.4% | [5] 4.9% | [6] -19.4%

CC(C)CC(NC(c1ccccc1)P(=O)(O)O)C(=O)O (configuration not stated)
inactive: [1] -4.15% | [2] -13.2% | [3] -22.1% | [4] -9% | [5] -8.3% | [6] -27.1%

CC(C)CC1CC(=O)NC1C(=O)O (configuration not stated)
inactive: [1] -14.2% | [2] 0.35% | [3] -13.2% | [4] -26.1% | [5] -0.85% | [6] -28.9%

c1ccc(-c2csnn2)cc1
inactive: [1] -8.6% | [2] -12.2% | [3] -4.05% | [4] -17.8% | [5] -13.4% | [6] -11.8%

NC(=O)COc1ccc(Cl)cc1Cl
inactive: [1] 16.6% | [2] -0.5% | [3] 28.4% | [4] -0.4% | [5] 5.7% | [6] 20%

COc1ccccc1/C=C1\CCC(CCN2CCOCC2)C1=O (configuration not stated)
inactive: [1] 44.4% | [2] 37.7% | [3] 52.5% | [4] 58.6% | [5] 39.9% | [6] 41.5%

O=c1nc(Oc2ccccc2)nc2c3ccccc3ccn12
inactive: [1] -5.4% | [2] 16.1% | [3] 11.9% | [4] -9.9% | [5] 18.8% | [6] 24.4%

COC(=O)CCN(CCC(=O)OC)C1CC1
inactive: [1] -23.4% | [2] -14.3% | [3] -13.4% | [4] 19.6% | [5] 3.75% | [6] -20.4%

O=[N+]([O-])c1ccc(O)c(C=NCCCN=Cc2cc([N+](=O)[O-])ccc2O)c1
inactive: [1] 0.7% | [2] 7.95% | [3] -5% | [4] -6.95% | [5] 9% | [6] -11.3%

C=C(C)C(C)(C)/C(C)=N\Nc1ccc([N+](=O)[O-])cc1[N+](=O)[O-]
inactive: [1] -0.15% | [2] -7.6% | [3] 6.2% | [4] -23.5% | [5] -0.15% | [6] -8.75%

O=C(O)c1cccc(-n2cnc3c(=O)[nH]cnc32)c1
inactive: [1] -0.25% | [2] -3.85% | [3] -5.85% | [4] -9.15% | [5] 8.6% | [6] -14.2%

COc1ccc(/C(=N\NC(=O)C(N)=O)C(c2ccc(OC)cc2)C2(O)C(=O)Nc3c(Cl)cccc32)cc1 (configuration not stated)
inactive: [1] -9.45% | [2] -15.4% | [3] -49.5% | [4] 32.5% | [5] 0.3% | [6] -23.1%

CCOC(=O)c1c(C)[nH]c(C)c1/C=C/C(=O)O
inactive: [1] 0.95% | [2] -5.1% | [3] -0.9% | [4] 1.45% | [5] 2.35% | [6] -0.8%

COC(=O)c1ccccc1NC(=O)c1cccc(Cl)c1
inactive: [1] 20.9% | [2] 6.85% | [3] 20.6% | [4] 16% | [5] 30.4% | [6] 23.7%

O=C(OCC1OC(C2N(c3ccccc3)CCN2c2ccccc2)C(OC(=O)c2ccccc2)C1OC(=O)c1ccccc1)c1ccccc1 (configuration not stated)
inactive: [1] 0.85% | [2] 6.5% | [3] -26.4% | [4] -7.45% | [5] -11.9% | [6] 9.7%

CC1(C)O[C@H]2[C@H](O)C[C@](O)(CO)C[C@H]2O1
inactive: [1] 1.3% | [2] 3.85% | [3] -0.65% | [4] -27.6% | [5] -9.25% | [6] 1.25%

CC(=O)c1cccc(NC(=O)OC2CCCC(C)C2)c1 (configuration not stated)
inactive: [1] 29.8% | [2] 60.7% | [3] 59.6% | [4] 19.4% | [5] 54% | [6] 43.1%

C=CC12CCCCC1C(NC)Cc1ccc(OC)c(O)c12 (configuration not stated)
inactive: [1] 4.25% | [2] -1.65% | [3] 6.9% | [4] 1.8% | [5] 4.9% | [6] -6.9%
